Compound activity as filed in PubChem BioAssay.
STK33 kin inh: inhibitors of human STK33 kinase; Q9BYT3; ADP-Glo luminescence, MBP substrate; inhibition, % at 12.5 µM; 27,000 tested, 0.44% active; AID 2322; in the data active = inhibition above about 20%; inconclusive = no clear call, values can overlap the other calls
Target sequence (Q9BYT3 whole entry, looked up): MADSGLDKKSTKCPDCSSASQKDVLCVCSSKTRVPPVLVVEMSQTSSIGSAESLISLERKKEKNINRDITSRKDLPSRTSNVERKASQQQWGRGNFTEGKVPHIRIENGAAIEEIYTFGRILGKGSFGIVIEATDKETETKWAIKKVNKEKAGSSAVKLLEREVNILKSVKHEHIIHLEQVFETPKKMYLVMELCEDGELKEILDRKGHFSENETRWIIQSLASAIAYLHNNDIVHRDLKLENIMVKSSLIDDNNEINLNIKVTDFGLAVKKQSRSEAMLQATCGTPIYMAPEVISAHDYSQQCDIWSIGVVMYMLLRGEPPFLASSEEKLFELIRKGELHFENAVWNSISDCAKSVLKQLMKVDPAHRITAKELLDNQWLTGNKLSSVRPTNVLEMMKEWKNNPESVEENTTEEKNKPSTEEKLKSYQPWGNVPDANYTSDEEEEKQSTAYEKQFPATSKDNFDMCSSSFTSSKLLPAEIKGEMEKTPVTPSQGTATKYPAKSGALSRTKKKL
NOMO-1 viab: STK33 inhibitor candidate reducing NOMO-1 cell viability | NOMO-1 AML viability, CellTiter-Glo luminescence, 72 h | inhibition, % (test concentration not listed) | 37,000 tested, 7.5% active | AID 2330; in the data active = inhibition above about 80%; inconclusive = no clear call, values can overlap the other calls
PD-1 reversal: activators reversing PD-1 mediated T-cell inhibition. primary human CD4 T cells, PD-L1 beads, CellTiter-Glo 96 h. activation, % (no concentration beside the values). 29,000 tested, under 10 active. AID 2316; call rule not given here;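 note: 0% = median vehicle wells and 100% = positive control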
The depositor's hits bear a star; ? = inconclusive; · = not tested or not shown. The entries come from a sample that favours hits as a whole.

SMILES	STK33 kin inh	NOMO-1 viab	PD-1 reversal
C[C@@H]1CN([C@H](C)CO)C(=O)c2cccc(NC(=O)c3nc4ccccc4s3)c2O[C@@H]1CN(C)S(=O)(=O)c1ccc(Cl)cc1	·	65	-2
FC(F)(F)C1(C(F)(F)F)N=C(c2ccccc2)NC(c2ccccc2)=N1	·	48	-1
C[C@@H]1CN([C@H](C)CO)C(=O)c2cccc(NC(=O)C3CCCCC3)c2O[C@H]1CN(C)Cc1ccc(Oc2ccccc2)cc1	·	52	-2
C[C@H](CO)N1C[C@H](C)[C@H](CN(C)Cc2ccc(C(=O)Nc3ccccc3N)cc2)Oc2ccc(NS(=O)(=O)c3cccs3)cc2C1=O	·	109*	-2
C[C@H]1CN([C@@H](C)CO)C(=O)Cc2cc(NC(=O)Cc3cn(C)c4ccccc34)ccc2O[C@@H]1CN(C)Cc1ccc(-c2ccccc2)cc1	4	122*	-2
Cc1nn(Cc2nnc(SCc3c(Cl)cccc3Cl)o2)c(C)c1Br	5	21	2
C[C@@H]1CN([C@@H](C)CO)C(=O)c2cccc(NC(=O)c3ccc(-c4nccs4)cc3)c2O[C@H]1CN(C)CC1CCCCC1	·	109*	-3
C[C@H](CO)N1C[C@H](C)[C@H](CN(C)Cc2ccc(C(=O)O)cc2)Oc2c(NC(=O)NC3CCCCC3)cccc2C1=O	·	-14	1
COC(=O)c1cc(NC(=O)CSc2nc(Nc3ccccc3)nc(N3CCOCC3)n2)ccc1Cl	3	117*	-6
C[C@H](CO)N1C[C@H](C)[C@@H](CN(C)Cc2ccccc2)Oc2c(NC(=O)c3ccc(-c4nccs4)cc3)cccc2C1=O	·	97*	-4
Cc1noc(C)c1S(=O)(=O)Nc1cccc2c1O[C@H](CN(C)Cc1ccc(C(=O)O)cc1)[C@@H](C)CN([C@H](C)CO)C2=O	·	-6	1
C[C@@H]1CN([C@@H](C)CO)C(=O)Cc2cc(NS(C)(=O)=O)ccc2O[C@@H]1CN(C)Cc1ccc(Cl)c(Cl)c1	2	6	-3
Cn1c(SCC(=O)Nc2ccc(Oc3ccc(Cl)cc3)cc2)nnc1-c1ccccc1O	4	28	·
C[C@H](O)C1=CC2(CC[C@@H]3C(C(=O)O)=CO[C@@H](O[C@@H]4O[C@H](CO)[C@@H](O)[C@H](O)[C@H]4O)[C@@H]32)OC1=O (stereo partly specified)	-2	·	·
CC1(C)CC[C@]2(C(=O)O[C@@H]3O[C@H](CO)[C@@H](O)[C@H](O)[C@H]3O)CC[C@]3(C)C(=CCC4[C@@]5(C)CC[C@H](O[C@@H]6OC[C@H](O)[C@H](O)[C@H]6O[C@@H]6O[C@H](CO)[C@@H](O)[C@H](O)[C@H]6O[C@@H]6OC[C@H](O)[C@H](O)[C@H]6O)[C@@](C)(CO)C5CC[C@]43C)C2C1 (stereo partly specified)	-3	-11	0
C[C@H]1CN([C@@H](C)CO)C(=O)Cc2cc(NC(=O)CCC(F)(F)F)ccc2O[C@@H]1CN(C)Cc1ccc(C(=O)Nc2ccccc2N)cc1	·	43	0
OC(COc1ccc(F)cc1)(c1ccc(Cl)cc1)c1ccc(Cl)cc1	·	121*	-4
CCn1c(SCC(=O)Nc2ccccc2OC)nnc1-c1c[nH]c2ccccc12	-1	-24	·
C=C(C(=O)O[C@H]1C/C=C(/C)C[C@H](O)[C@H]2[C@H](C)C(=O)O[C@@H]2/C=C\1C)[C@@H]1CCC(=C)[C@@H]2C[C@H](O[C@@H]3O[C@H](COC(=O)CC(=O)O)[C@@H](O)[C@H](O)[C@H]3O)C(=C)[C@@H]2C1	-4	105*	-3
O=C1C(SCCO)=C(SCCO)C(=O)c2ccccc21	4	114*	·
NC(=O)[C@@H]1[C@H]2C(=O)O[C@H](c3ccccc3)[C@H](c3ccccc3)N2[C@H](c2ccc(OCCO)cc2)[C@@]12C(=O)Nc1ccc(C#CC3(O)CCCCCC3)cc12	22*	·	·
CC1CCC(C(C)C)C(NC(=S)Nc2cccc(F)c2)C1 (stereo unspecified)	-3	122*	-23
Cc1cc(C)cc(NC(=O)c2ccc(NS(=O)(=O)c3cccc4cccnc34)cc2)c1	-1	19	3
Cc1ccc(OCCSc2n[nH]c3nc4ccccc4n23)cc1	4	35	·
c1coc(CNc2ncnc3c2sc2nc(N4CCOCC4)c4c(c23)CCC4)c1	11	19	·
SMILES	STK33 kin inh	NOMO-1 viab	PD-1 reversal
C[C@@H]1CN([C@H](C)CO)C(=O)c2cccc(NC(=O)c3ccc(-c4nccs4)cc3)c2O[C@@H]1CN(C)Cc1ccc(-c2ccccc2)cc1	·	60	·
CCOc1ccc(OCC)c(S(=O)(=O)NC2CC(C)(C)NC(C)(C)C2)c1	0	3	1
C[C@@H]1CN([C@H](C)CO)C(=O)c2cc(NS(=O)(=O)c3ccc(Cl)cc3)ccc2O[C@H]1CN(C)Cc1ccc(Cl)c(Cl)c1	1	19	-2
C[C@@H]1CN([C@H](C)CO)C(=O)c2cccc(NC(=O)Nc3ccc4c(c3)OCO4)c2O[C@@H]1CN(C)Cc1ccc(C(=O)Nc2ccccc2N)cc1	·	140*	-1
CC1/C(=N/O)C[C@@H]2C[C@H]1C2(C)C (stereo partly specified)	2	15	0
COc1ccc(-c2c(-c3ccc(OCc4cnn(-c5ccccc5)c4)c(C)c3O)n[nH]c2C)cc1	-1	24	1
Cc1cccc(OCC(=O)NC(=S)Nc2ccc(C)cc2O)c1	6	102*	-11
FC(F)(F)COc1cc(-c2n[nH]c(=S)n2Cc2ccco2)cc(OCC(F)(F)F)n1	·	8	-2
C[C@@H]1CN([C@H](C)CO)C(=O)c2cccc(NC(=O)Nc3ccc(F)cc3)c2O[C@@H]1CN(C)Cc1ccc2c(c1)OCO2	·	9	1
CCn1c(SCC(=O)N2c3ccccc3Sc3ccccc32)nnc1-c1cccc(Cl)c1	?	24	0
Cc1nnc(SCC(=O)Nc2ccc([N+](=O)[O-])cc2)s1	-1	27	1
C[C@@H]1CN([C@H](C)CO)C(=O)c2cccc(NC(=O)c3ccc(-c4nccs4)cc3)c2O[C@H]1CN(C)Cc1ccc(C(=O)O)cc1	·	12	-3
C[C@@H]1CN([C@@H](C)CO)C(=O)Cc2cc(NC(=O)NC3CCCCC3)ccc2O[C@@H]1CN(C)Cc1ccncc1	8	-1	-1
Cc1ccc(S(=O)(=O)Nc2ccc3c(c2)C(=O)N([C@@H](C)CO)C[C@@H](C)[C@@H](CN(C)Cc2ccc(-c4ccccc4)cc2)O3)cc1	·	101*	-1
COc1ccc(CNC(=O)Nc2ncc([N+](=O)[O-])s2)cc1	-1	39	6
COc1ccc(S(=O)(=O)Nc2ccc3c(c2)CC(=O)N([C@@H](C)CO)C[C@H](C)[C@H](CN(C)Cc2ccc(-c4ccccc4)cc2)O3)cc1	-1	90*	0
O=C(COc1ccc(I)cc1)Nc1cccnc1	0	-8	0
COC(=O)C(C)c1ccc(C(=O)c2cccs2)cc1 (stereo unspecified)	-2	-6	·
C[C@H]1CN([C@@H](C)CO)C(=O)c2cc(NC(=O)c3ccncc3)ccc2O[C@@H]1CN(C)Cc1ccc(C(F)(F)F)cc1	1	-4	-1
C[C@@H]1CN([C@H](C)CO)C(=O)c2cccc(NC(=O)Nc3ccc(C(F)(F)F)cc3)c2O[C@@H]1CN(C)S(=O)(=O)c1cccs1	·	101*	·
C[C@H](CO)N1C[C@H](C)[C@@H](CN(C)Cc2ccc(-c3ccccc3)cc2)Oc2ccc(NS(=O)(=O)c3ccc(Cl)cc3)cc2C1=O	·	62	-1
NNC(=O)Cn1c2ccccc2c2ccccc21	·	100*	-3
